Results taken from PubChem BioAssay (NCATS).
Inconclusive results are not listed. Calls of active or inactive are those of the source. The call rests on the fitted dose curve; in most records, active means well fitted inhibition curve with a large enough effect; inconclusive means small, poorly fitted or top-dose-only effect; inactive means flat fitted curve, though single readings scatter.

Experiments:
CRL-7250 = normal cell line; test: Cytotoxic Profiling of Annotated Libraries Using Quantitative High-Throughput Screening (AID 1296008); settings: Five cell lines viability, CellTiter-Glo ATP luminescence, 48-72 h; max response: hits give low values; further: potency means the concentration at half of the fitted maximal effect
Procedure, shortened: (§1)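 Compounds were pin-transferred onto cells and incubated 48 or 72 hr at 37 degree Celsius, 95% humidity. CellTiter-Glo was added, plates sat 10 min at room temperature, then ATP-coupled luminescence was imaged as the viability read-out.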

HEK293 = test: as above; settings: Five cell lines viability, CellTiter-Glo ATP luminescence, 48-72 h; max response: hits give low values
Procedure, shortened: as §1

HaCat [1] = test: as above; settings: Five cell lines viability, CellTiter-Glo ATP luminescence, 48-72 h; max response: hits give low values
Procedure, shortened: as §1

NIH3T3 = test: as above; settings: Five cell lines viability, CellTiter-Glo ATP luminescence, 48-72 h; max response: hits give low values
Procedure, shortened: as §1

HEK293T = test: qHTS assay to identify novel small-molecules to repurpose for Merkel cell carcinoma treatment (AID 1296009); settings: MCC and control cell lines, CellTiter-Glo viability, 72 h; at 44.8 µM (top of the series) unless noted
Procedure, shortened: (§2)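 Cells exposed to NPC (8-point) and MIPE (11-point) compound dilutions for 72 hr at 37 degree celsius; viability read by CellTiter-Glo luminescence, normalized to no-cell and DMSO in-plate controls.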

MCC-13 = test: as above; settings: MCC and control cell lines, CellTiter-Glo viability, 72 h; series mostly up to 46 µM
Procedure, shortened: as §2

MCC-26 = test: as above; settings: MCC and control cell lines, CellTiter-Glo viability, 72 h; series mostly up to 46 µM
Procedure, shortened: as §2

HACAT [2] = test: as above; settings: MCC and control cell lines, CellTiter-Glo viability, 72 h; at 44.8 µM (top of the series) unless noted
Procedure, shortened: as §2
Further: nearly all actives have a fitted effect of over 60% in size.
On the % scale 0 is the no-effect control and ±100 the full control effect.

CN1CCN(N)CC1
inactive: max response (CRL-7250) -18.2% | outcome (HEK293) | max response (HaCat [1]) 1.4% | outcome (NIH3T3) | outcome (HEK293T) | Potency (MCC-13) | Potency (MCC-26)

CC(Oc1c(Cl)cccc1Cl)C1=NCCN1 (configuration not stated)
inactive: max response (CRL-7250) -2.82% | max response (HEK293) 4.99% | outcome (HaCat [1]) | max response (NIH3T3) 3.55% | outcome (HACAT [2]) | Potency (MCC-13) | Potency (MCC-26)

CCN(CC)CC(=O)OCC(=O)[C@@]1(O)CC[C@H]2[C@@H]3CCC4=CC(=O)CC[C@]4(C)[C@H]3[C@@H](O)C[C@@]21C
inactive: outcome (CRL-7250) | max response (HEK293) 0.946% | outcome (HaCat [1]) | outcome (NIH3T3) | outcome (HACAT [2]) | Potency (MCC-13) | Potency (MCC-26)

CC(C)(C)CC(=O)OCC(=O)[C@@]1(O)CC[C@H]2[C@@H]3CCC4=CC(=O)C=C[C@]4(C)[C@H]3[C@@H](O)C[C@@]21C
active: Potency (HEK293) 15 µM
inactive: max response (CRL-7250) -1.84% | outcome (HaCat [1]) | max response (NIH3T3) -9.28% | outcome (HACAT [2]) | Potency (MCC-13) | Potency (MCC-26)

CC(=O)Nc1ccc(S(=O)(=O)Nc2cc(C)on2)cc1
inactive: max response (CRL-7250) -2.31% | max response (HEK293) 4.22% | outcome (HaCat [1]) | outcome (NIH3T3) | outcome (HACAT [2]) | Potency (MCC-13) | Potency (MCC-26)

O=C1Cc2cc(Cl)ccc2N1
inactive: max response (CRL-7250) -11.6% | max response (HEK293) -3.82% | outcome (HaCat [1]) | max response (NIH3T3) 3.19% | outcome (HACAT [2]) | Potency (MCC-13) | Potency (MCC-26)

CCCCC(O)/C=C(C)/C=C/C=C/C(=O)N1CCCC1=O (configuration not stated)
inactive: max response (CRL-7250) 0.43% | max response (HEK293) 1.86% | outcome (HaCat [1]) | outcome (NIH3T3) | outcome (HACAT [2]) | Potency (MCC-13) | Potency (MCC-26)

COc1ccc2c(c1)c(CC(=O)OC/C=C(\C)CC/C=C(\C)CCC=C(C)C)c(C)n2C(=O)c1ccc(Cl)cc1
inactive: outcome (CRL-7250) | max response (HEK293) -3.27% | outcome (HaCat [1]) | max response (NIH3T3) 4.12% | outcome (HACAT [2]) | Potency (MCC-13) | Potency (MCC-26)

CCOc1ncc(F)c(=O)[nH]1
inactive: outcome (CRL-7250) | max response (HEK293) -0.0366% | outcome (HaCat [1]) | max response (NIH3T3) -1.34% | outcome (HACAT [2]) | Potency (MCC-13) | Potency (MCC-26)

O=c1[nH]c2ccccc2c(=O)n1CCCl
inactive: max response (CRL-7250) -4.5% | max response (HEK293) -6.35% | outcome (HaCat [1]) | outcome (NIH3T3) | outcome (HACAT [2]) | Potency (MCC-13) | Potency (MCC-26)

CNC(=O)c1c(I)c(NC(C)=O)c(I)c(C(=O)O)c1I
inactive: max response (CRL-7250) -1.99% | max response (HEK293) -7.17% | outcome (HaCat [1]) | max response (NIH3T3) 0.318% | outcome (HACAT [2]) | Potency (MCC-13) | Potency (MCC-26)

CC(=O)N1CCN(c2ccc(O)cc2)CC1
inactive: max response (CRL-7250) -1.56% | max response (HEK293) -2.95% | outcome (HaCat [1]) | outcome (NIH3T3) | outcome (HACAT [2]) | Potency (MCC-13) | Potency (MCC-26)

CC(=O)Nc1c(I)c(NC(C)=O)c(I)c(C(=O)O)c1I
inactive: max response (CRL-7250) 2.5% | max response (HEK293) 2.17% | outcome (HaCat [1]) | max response (NIH3T3) 4.63% | outcome (HACAT [2]) | Potency (MCC-13) | Potency (MCC-26)

CCOc1c(N2CCOCC2)cnn(C)c1=O
inactive: max response (CRL-7250) -1.71% | outcome (HEK293) | max response (HaCat [1]) -2.94% | max response (NIH3T3) -0.145% | outcome (HEK293T) | Potency (MCC-13) | Potency (MCC-26)

COC(=O)c1cc(Cl)c(NC(C)=O)cc1OC
inactive: max response (CRL-7250) 2.72% | max response (HEK293) -2.05% | outcome (HaCat [1]) | outcome (NIH3T3) | outcome (HACAT [2]) | Potency (MCC-13) | Potency (MCC-26)

O=C1c2ccccc2CCc2ccccc21
inactive: max response (CRL-7250) 2.21% | max response (HEK293) -2.77% | outcome (HaCat [1]) | max response (NIH3T3) 0.759% | outcome (HACAT [2]) | Potency (MCC-13) | Potency (MCC-26)

COCCc1ccccn1
inactive: max response (CRL-7250) -7.75% | max response (HEK293) -0.362% | outcome (HaCat [1]) | outcome (NIH3T3) | outcome (HACAT [2]) | Potency (MCC-13) | Potency (MCC-26)

COc1ccc2cc(C=O)ccc2c1
inactive: max response (CRL-7250) 3.03% | max response (HEK293) 0.484% | outcome (HaCat [1]) | max response (NIH3T3) 2.35% | outcome (HACAT [2]) | Potency (MCC-13) | Potency (MCC-26)

COc1ccc2c(c1)CCCC2=O
inactive: max response (CRL-7250) -5.59% | max response (HEK293) -10.4% | outcome (HaCat [1]) | outcome (NIH3T3) | outcome (HACAT [2]) | Potency (MCC-13) | Potency (MCC-26)

Cc1cc(CCCOc2c(C)cc(-c3noc(C(F)(F)F)n3)cc2C)on1
inactive: outcome (CRL-7250) | max response (HEK293) -24.5% | outcome (HaCat [1]) | outcome (NIH3T3) | outcome (HACAT [2]) | Potency (MCC-13) | Potency (MCC-26)

COc1cc(/C=C/C(N)=O)cc(OC)c1OC
inactive: outcome (CRL-7250) | outcome (HEK293) | max response (HaCat [1]) 2.61% | outcome (NIH3T3) | outcome (HEK293T) | Potency (MCC-13) | Potency (MCC-26)
